Screens: PubChem BioAssay, The Scripps Research Institute Molecular Screening Center
The full list was thinned out, with hits kept by preference.
SF-1 inh: blocks the human nuclear receptor SF-1. Q13285. CHO-K1 Gal4-SF-1 LBD luciferase reporter. inhibition, % at 10 µM. actives 0.55% (n = 65,000);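 active = inhibition above the mean inhibition of all tested compounds plus 3 SD, cut at about 48% in these data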
Target sequence (Q13285 whole entry, looked up, the tested form may be a part): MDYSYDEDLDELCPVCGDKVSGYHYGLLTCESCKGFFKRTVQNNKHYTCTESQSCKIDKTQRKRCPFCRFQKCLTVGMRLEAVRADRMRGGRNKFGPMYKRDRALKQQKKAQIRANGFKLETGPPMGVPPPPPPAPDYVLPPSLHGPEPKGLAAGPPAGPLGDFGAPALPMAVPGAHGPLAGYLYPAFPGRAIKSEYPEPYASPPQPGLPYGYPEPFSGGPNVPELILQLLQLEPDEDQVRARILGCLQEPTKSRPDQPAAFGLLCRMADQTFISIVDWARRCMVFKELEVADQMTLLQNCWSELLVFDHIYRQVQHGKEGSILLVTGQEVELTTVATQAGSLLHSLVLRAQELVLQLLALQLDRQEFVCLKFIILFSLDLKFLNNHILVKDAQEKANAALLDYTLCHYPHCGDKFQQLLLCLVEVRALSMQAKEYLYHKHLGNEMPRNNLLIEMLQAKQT
Numbers stand for hits.

COc1ccc(C(=O)Nn2c(SCC(=O)NCC3CCCO3)nc3ccccc3c2=O)cc1 (stereo not drawn) was read as SF-1 inh 67.
`c1c2c(cc3sc(N4CCOCC4)nc13)OCO2` gave SF-1 inh inactive.
For COc1ccccc1C(=O)N1CCN(c2nc3cc(C)c(C)cc3cc2C#N)CC1 the results were SF-1 inh inactive.
Screening O=C1CC(N2CCOCC2)C(=O)N1CCc1ccccc1 (stereo not drawn) returned SF-1 inh inactive.
For O=C(OCC(=O)N1CCCCCC1)c1cccs1 the results were SF-1 inh inactive.
CNS(=O)(=O)c1cccc(C(=O)OCC(=O)Nc2ccccc2OC(F)F)c1 was read as SF-1 inh inactive.
`CC(=O)N1CCc2c(sc(NC(=O)c3ccc4c(c3)OCCO4)c2C#N)C1` gave SF-1 inh inactive.
Cc1cc(C)nc(SCCS(=O)Cc2ccc(Cl)cc2)n1 (stereo not drawn) was read as SF-1 inh inactive.
CCn1c(-c2ccc(N(C)C)cc2)nc2ccccc21 was read as SF-1 inh inactive.
Screening COc1cccc(CC(NC(C)=O)C(=O)NC2CCN(c3c4c(nc5ncnn35)CCC4)CC2)c1 (stereo not drawn) returned SF-1 inh inactive.
Cc1nc2ccccn2c1P(=Nc1ccccc1)(N(C)C)N(C)C was read as SF-1 inh inactive.
For CC1CCN(c2ccc(NC(=O)c3cccnc3)cc2)CC1 the results were SF-1 inh inactive.
`Cc1ccc(NC(=O)C2CCN(S(=O)(=O)c3cnc[nH]3)CC2)nc1` gave SF-1 inh inactive.
For O=C(NCc1ccco1)c1ccc2nc3sc4c(c3c(=O)n2c1)CCCC4 the results were SF-1 inh 60.0.
For Cc1ccc2cc3cc(C(=O)N(C)C4CCCCC4)oc3nc2c1 the results were SF-1 inh inactive.
For COc1ccc(NS(=O)(=O)c2ccc(OC)c3ccccc23)cn1 the results were SF-1 inh inactive.
`Cc1ccc(N2C(=O)c3ccccc3C2O)nc1` (stereo not drawn) gave SF-1 inh 56.
Screening COC(=O)C(C)Oc1ccc2c3c(c(=O)oc2c1)CCCCC3 (stereo not drawn) returned SF-1 inh inactive.
Screening Clc1ccc(-c2nc(-c3ccccn3)no2)cc1Cl returned SF-1 inh 51.
`O=C(c1n[nH]c(=O)c2ccccc12)N1CCN(c2ccccc2Cl)CC1` gave SF-1 inh inactive.
CCN1CCN(Cc2nc3c(c(=O)n(C)c(=O)n3C)n2CCCc2ccccc2)CC1 was read as SF-1 inh inactive.
`CC(NC(=O)Nc1nnc(C(F)(F)F)s1)(C(F)(F)F)C(F)(F)F` gave SF-1 inh 94.
O=C(Nc1ccc2c(c1)OCO2)C1COc2ccccc2O1 (stereo not drawn) was read as SF-1 inh inactive.
Screening CN(CCc1ccccn1)C(=O)CN(C)S(=O)(=O)c1ccc2c(c1)c(=O)n(C)c(=O)n2C returned SF-1 inh inactive.
For O=C(NC1(C(=O)NC2CCCCC2)CCCCC1)c1ccc2c(c1)OCO2 the results were SF-1 inh inactive.
c1ccc(N2CCN(c3nc4cc5c(cc4s3)OCO5)CC2)cc1 was read as SF-1 inh inactive.
`COc1ccccc1NC(=O)CSc1nnc(-c2ccc(C)cc2)o1` gave SF-1 inh inactive.
CCOC(=O)C(C)Oc1cccc2c(=O)n(CC(=O)Nc3ccc4c(c3)OCCO4)ccc12 (stereo not drawn) was read as SF-1 inh 82.
Screening CCSC1=C(C#N)C(c2ccccc2OC)CC(=O)N1 (stereo not drawn) returned SF-1 inh inactive.
Screening Cc1c(C(=O)N2CCCC2)oc2c1-c1[nH]ncc1CC2 returned SF-1 inh inactive.
`COC(=O)c1c(C)[nH]c(C(C)=O)c1C` gave SF-1 inh inactive.
Screening Cc1nc2ccc(NC(=O)Cn3cnc4c3c(=O)n(C)c(=O)n4C)cc2s1 returned SF-1 inh inactive.
`CC(C)CCNC(=O)CN(CCN1CCOCC1)C(=O)Cn1nnc(-c2ccc(F)cc2)n1` gave SF-1 inh inactive.
O=C(NCc1cccs1)c1cc2c(s1)CCCC2 was read as SF-1 inh inactive.
`O=C(c1cc2c(=O)oc3ccccc3c2s1)N1CCN(c2ncccn2)CC1` gave SF-1 inh inactive.
CCN(C)c1ccc(/C=N\n2nnnc2N)cc1 was read as SF-1 inh inactive.
COc1ccccc1CC(=O)N1CCN(c2cccc(C(F)(F)F)c2)CC1 was read as SF-1 inh 48.
For O=C(Nc1ccc2c(c1)OCO2)c1c(F)cccc1F the results were SF-1 inh inactive.
`O=C(Oc1ccc(OC(=O)c2ccncc2)cc1)c1ccncc1` gave SF-1 inh inactive.
Screening C=CCn1c(NCCc2ccccc2)nc2c1c(=O)n(C)c(=O)n2C returned SF-1 inh inactive.
`COC(=O)Nc1ccc(S(=O)(=O)N2c3ccccc3CCC2C)cc1` (stereo not drawn) gave SF-1 inh inactive.
Screening Cc1ccc(Nc2nc3nonc3[nH]c2=O)cc1 returned SF-1 inh inactive.
For Cc1cc(/C=N/n2cnnc2)c(C)n1-c1ccc(OCc2ccc(F)cc2)cc1 the results were SF-1 inh 86.
Screening COc1ccc(N2CCN(CCNC(=O)CCNS(=O)(=O)c3cccs3)CC2)cc1 returned SF-1 inh inactive.
For COc1ccc(-n2nc3cc(C)c(N)c(Br)c3n2)cc1 the results were SF-1 inh inactive.
Screening N=c1c2c3c(sc2nc2n1CCCCC2)CCCCC3 returned SF-1 inh inactive.
CCn1ncc(C2=NOC(C(=O)N3CCC(C(N)=O)CC3)C2)c1C (stereo not drawn) was read as SF-1 inh inactive.
Screening Cc1c(-c2nc(N)nc(Nc3ccccc3)n2)oc2ccccc12 returned SF-1 inh inactive.
O=C1c2ccccc2C(=O)C1c1ccc2ccccc2n1 was read as SF-1 inh 72.
For COc1ccccc1-c1nnc2n1N=C(c1ccc(O)c(O)c1)CS2 the results were SF-1 inh 67.
CCN(CC)c1ccc2c(c1)OC(N)=C(C#N)C2c1cccnc1 (stereo not drawn) was read as SF-1 inh 65.
`O=C1c2ccccc2C(O)N1Cc1ccc2c(c1)OCO2` (stereo not drawn) gave SF-1 inh inactive.
`CC(=O)c1ccc(OC(=O)c2cccs2)cc1` gave SF-1 inh inactive.
`COc1cccc(-c2nnc(SCC(=O)OC(C)C)n2Cc2ccco2)c1` gave SF-1 inh inactive.
Screening Cc1ccc2c(c1)C(N1CCCC1=O)CC(c1ccco1)N2 (stereo not drawn) returned SF-1 inh inactive.
Screening Cn1cccc1C(=O)OCc1cc(Cl)cc2c1OCOC2 returned SF-1 inh inactive.
For O=C(Nc1ccc2c(c1)OCCO2)c1ccc(Br)o1 the results were SF-1 inh inactive.
Screening CCOC(=O)c1c(C)[nH]c(C)c1C(=O)COC(=O)CCOc1ccccc1OC returned SF-1 inh inactive.
Screening CCOc1ccc(N2C(=O)c3cccnc3C2Nc2ccc(C)cc2)cc1 (stereo not drawn) returned SF-1 inh inactive.
CCn1c(C)nc2cc(-c3nc4n(n3)Cc3ccccc3-4)ccc21 was read as SF-1 inh 95.7.
`COc1ccc(C(=O)Nc2ccc(C)cn2)c(OC)c1` gave SF-1 inh 82.
